Laboratory results as given in ChEMBL document CHEMBL1157539, “Thousands of chemical starting points for antimalarial lead identification” (Nature, 2010).

What was measured:
Type in all cases: functional
Plasmodium falciparum [1] = assay: GSK_TCMDC: Inhibition of Plasmodium falciparum 3D7 in whole red blood cells, using parasite LDH activity as an index of growth. Test compounds present at 2uM
Plasmodium falciparum [2] = assay: GSK_TCMDC: Inhibition of Plasmodium falciparum Dd2 in whole red blood cells, using parasite LDH activity as an index of growth. Test compounds present at 2uM
HepG2 = assay: GSK_TCMDC: Percent inhibition of human HepG2 cell line. Test compounds present at 10uM.

SMILES | Inhibition (Plasmodium falciparum [1]) | Inhibition (Plasmodium falciparum [2]) | Inhibition (HepG2)
CCOc1c(CNCCCNc2cc(=O)c3ccccc3[nH]2)cc(I)cc1C(C)(C)C.Cl | 100% | 89% | 17%
CCN(CC)/C(=N\CCCCCC/N=C(\NC(=N)c1ccc(Cl)cc1)N(CC)CC)NC(=N)c1ccc(Cl)cc1 | 97% | 99% | 1%
O=C(O)C(F)(F)F.c1cc(CNCC2CCCO2)cc(-c2cccc(-c3nc4ccccc4[nH]3)c2)c1 (stereo not given) | 100% | 7% | 15%
COc1ccc(CN2CCC(NCc3cccc([N+](=O)[O-])c3)CC2)cc1.O=C(O)C(F)(F)F | 92% | 3% | 6%
O=C(NCc1cccc(C(F)(F)F)c1)c1ccc(CNC(=O)c2ccc(O)c(-c3ccc(Cl)c(Cl)c3)c2)cc1 | 92% | 15% | 7%
COc1cc(F)c2ncc(Cl)c(CCN3CCC(NCc4ccc5c(c4)NC(=O)CO5)CC3)c2c1.Cl | 95% | 79% | 32%
N#Cc1ccc(Sc2nnc(-c3ccccc3Cl)n2CC2CCCCC2)cc1[N+](=O)[O-] | 85% | 34% | 30%
CC(C)NCc1cccc(-c2ccc(NS(=O)(=O)c3cccc4cccnc34)cc2)c1.O=C(O)C(F)(F)F | 90% | 10% | 21%
CCOC(=O)c1c[nH]c2c(ccc3ccccc32)c1=O | 96% | 96% | 0%
CCN(CC)CCNc1ccc(Nc2ccnc3cc4ccccc4cc23)cc1 | 100% | 99% | 36%
